Results published in the supplement of paper PMC4894684.
Where a name gives a salt, the structure may show the parent alone. ± gives the standard deviation of the averaged measurements.

Tested on: Toxoplasma gondii RH (in HFF)
Assay: parasite growth relative to the screen mean (all compounds = 100%); higher = less inhibition of parasite growth
Settings: 5 µM; 72 h; oxygen 21 %
How it was run: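 Growth values are relative to the mean of the whole screen and averaged over duplicate screens, with all compounds together set to 100%. Parasites (RH β-Gal–GFP Toxoplasma, MOI 1:5) were added within 2 h of pinning compounds at 5 µM final onto confluent human foreskin fibroblasts and grown 72 h at 21% O2. Parasite number came from CPRG β-Gal readings against in-plate standard curves.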

Row | Structure (SMILES) | parasite growth [%]
1 | N#C/C(=C(/N)Sc1ccc(N)cc1)c1ccccc1C(F)(F)F | 113 ± 29
2 | Cc1cccc(C(=O)NCN2CCN(c3ccccc3C#N)CC2)c1 | 133 ± 7.4
3 | CS(=O)(=O)Nc1ccc([N+](=O)[O-])cc1Oc1ccccc1 [Nimesulide] | 98.5 ± 4.5
4 | N[C@@H](C(=O)O)c1ccc(O)c(C(=O)O)c1 [(R)-3-Carboxy-4-hydroxyphenylglycine] | 148 ± 15
5 | COc1cc(NC(=O)c2ccccn2)ccc1Cl | 91.2 ± 30
6 | CC(C)C(=O)c1c(C(C)C)nn2ccccc12 [Ibudilast] | 75.7 ± 12
7 | CCc1ccc(OCc2ccccc2C(=O)Nc2ccc3nc(C)cc(N)c3c2)cc1 | < 0
8 | NCCCCCCCCCCNS(=O)(=O)c1cccc2c(Cl)cccc12 [A-7 hydrochloride] | 142 ± 17
9 | COc1ccc2c(c1)c(CC(=O)N1CCOCC1)c(C)n2C(=O)c1ccc(Cl)cc1 | 133 ± 23
10 | CCN(Cc1ccncc1)C(=O)C(CO)c1ccccc1 (centres undefined) [Tropicamide] | 111 ± 11
11 | C/C=C1\C(=O)C[C@H]2[C@@H]3CCC4=CC(=O)CC[C@]4(C)[C@H]3CC[C@]12C [Guggulsterone] | 90.6 ± 26
12 | N#Cc1ccc(NCCNCC(=O)N2CCC[C@H]2C#N)nc1 [NVP DPP 728 dihydrochloride] | 81.5 ± 3.9
13 | CSc1nc(NC2CCCC2)c([N+](=O)[O-])c(NC2CCCC2)n1 | 35.6 ± 32
14 | N[C@@H](CS(=O)O)C(=O)O [L-Cysteinesulfinic acid] | 61 ± 6.7
15 | c1ccc2nc(C3=NCCN3)cnc2c1 [BU 239 hydrochloride] | 102 ± 22
16 | Cc1c(C(=O)N(C)C2CCCCC2)sc2nc3ccc(N)cc3n12 | 185 ± 31
17 | CCCC1O[C@@H]2C[C@H]3[C@@H]4CCC5=CC(=O)C=C[C@]5(C)[C@H]4[C@@H](O)C[C@]3(C)[C@]2(C(=O)CO)O1 (some centres undefined) [Budesonide] | 138 ± 12
18 | CCN(CC)CCCCNc1ncc2cc(-c3c(Cl)cccc3Cl)c(NC(=O)NC(C)(C)C)nc2n1 | < 0
19 | CC(/C=C/c1cccc(Oc2ccc(F)cc2)c1)N(O)C(N)=O (centres undefined) | 184 ± 12
20 | CCOC(=O)C1=C(C)NC(C)=C(C(=O)OC)C1c1cccc([N+](=O)[O-])c1 (centres undefined) [Nitrendipine] | 118 ± 5.5

Row | Structure (SMILES) | parasite growth [%]
21 | CC(C)C[C@H](NC(=O)[C@@H](O)[C@H](N)Cc1ccccc1)C(=O)O [Bestatin] | 136 ± 6.9
22 | O=C(O)C1=CCCN(CCON=C(c2ccccc2)c2ccccc2)C1 | 159 ± 9.8
23 | CN/C(=N\c1ccc(C2=NNC(=O)CC2C)cc1)NC#N (centres undefined) [Siguazodan] | 130 ± 23
24 | Cc1cc(C(=O)O)sc1C(N)C(=O)O (centres undefined) | 126 ± 5.2
25 | CC(C)NCC(O)COc1cccc2[nH]ccc12 (centres undefined) [Pindolol] | 148 ± 24
26 | CC#CCOC(=O)c1c(C)nc2sc3c(c2c1N)CCC(O)C3 (centres undefined) | 117.8 ± 0.28
27 | O=C(O)c1ccc(-c2c[nH]c3ncc(-c4ccccc4)cc23)cc1C1CCCC1 | 46.2 ± 9.6
28 | CCN1CCCC1CNC(=O)c1cc(S(=O)(=O)CC)c(N)cc1OC (centres undefined) [Amisulpride] | 115 ± 14
29 | COC(=O)/C=C/c1cc(O)ccc1O [Methyl 2,5-dihydroxycinnamate] | 126 ± 30
30 | Fc1ccc(-c2nc3n(c2-c2ccncc2)CCS3)cc1 | < 0
31 | Cc1ccc(C(=O)Nc2ccc(S(=O)(=O)O)c3cc(S(=O)(=O)O)cc(S(=O)(=O)O)c23)cc1NC(=O)c1cccc(NC(=O)Nc2cccc(C(=O)Nc3cc(C(=O)Nc4ccc(S(=O)(=O)O)c5cc(S(=O)(=O)O)cc(S(=O)(=O)O)c45)ccc3C)c2)c1 [Suramin hexasodium salt] | 90 ± 22
32 | CC(NC(=O)c1ccccc1/N=C/c1c(O)ccc2ccccc12)c1ccccc1 (centres undefined) [Sirtinol] | 97.5 ± 34
33 | COc1ccc(CN2C(=O)C(=O)c3cc(OC(F)(F)F)ccc32)cc1 | 68.6 ± 14
34 | CC(C)(C(=O)O)c1ccc(C(O)CCCN2CCC(C(O)(c3ccccc3)c3ccccc3)CC2)cc1 (centres undefined) [Fexofenadine hydrochloride] | 122 ± 26
35 | CC(=O)OCCNC(=O)c1cccnc1 [N-[2-(Acetoxy)ethyl]-3-pyridinecarboxamide] | 117 ± 13
36 | COc1cc2ncnc(Nc3ccc(Oc4ccccc4)cc3)c2cc1OC | 110 ± 20
37 | CCOC(=O)c1ncn2c1CN(C)C(=O)c1cc(F)ccc1-2 [Flumazenil] | 84.5 ± 15
38 | COc1ccc(C(=O)Nc2sc3c(c2C(N)=O)CCCC3)cc1OC | 112 ± 5.8
39 | COc1ccc(CC(C)NCC(O)c2ccc(O)c(NC=O)c2)cc1 (centres undefined) [Formoterol hemifumarate] | 126 ± 5.6
